ATXN viability: reduces viability in counter-screen for ATXN expression inhibitors; 400,000 compounds, 0.49% hits; Potency, µM (doses to about 56.7 µM), hits mostly cytotoxic; AID 651635; S2 cells (HEK-293 line with an ATXN2-luciferase reporter) viability, CellTiter-Fluor protease fluorescence, 24 h; further: nearly all actives have a fitted effect of over 40% in size
ATXN2 expr inh: inhibitors of ATXN2 expression. HEK-293 ATXN2-luciferase reporter, luminescence, 24 h. Potency, µM (series often up to 57 µM), for the others: at the highest dose activity change, negative = inhibition, hits mostly inhibitors. 360,000 compounds, 0.72% hits; further: on the % scale 0 is the no-effect control and ±100 the full control effect; nearly all actives have a fitted effect of over 55% in size
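qHTS (up to 57 uM final) was run with 24 h compound exposure of reporter cells at 37 °C. Each well was multiplexed: SteadyGlo luminescence measured ATXN2-luciferase expression after a fluorogenic Gly-Phe-AFC viability readout (25 uM final).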
A549 tox: counter-screen for Nrf2 inhibitors: cytotoxicity in A549 cells; A549 ARE-Fluc cells, CellTiter-Fluor viability, 18-24 h; Potency, µM (doses to about 46 µM), without a hit: top-dose activity change, negative = cytotoxicity, actives largely listed as inhibitors; 390,000 compounds, 0.16% hits; AID 504648; further: on the % scale 0 is the no-effect control and ±100 the full control effect
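A549 ARE_Fluc cells in 5% FBS OPTI-MEM were exposed to compounds in concentration-response for 18-24 h at 37 deg C. Viability was read by CellTiter-Fluor fluorescence (Ex 405/Em 525) after 30 min, before the luciferase read.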
Nrf2 activator: activators of Nrf2 (ARE) signaling; AREc32 ARE-luciferase reporter (MCF7-derived line), luminescence, 24 h; Potency, µM (highest dose often 46.1 µM), for inactives: at the highest dose activation, hits mostly activators; 410,000 compounds, 0.31% hits; AID 624171; further: % of control where 0% means no effect; nearly all actives have a fitted effect of over 65% in size
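Nrf2 activation is followed as ARE-luciferase induction in the AREc32 line after one day of compound treatment; luminescence is read with Steady-Glo.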
Nrf2 block: inhibitors of Nrf2 signaling | A549 ARE-Fluc reporter, luciferase luminescence, 18-24 h | Potency, µM (titrated, usually from 46 µM), for inactives: at the highest dose activity change, negative = inhibition, most hits filed as inhibitors | 360,000 compounds, 2.1% hits | AID 504444; further: on the % scale 0 is the no-effect control and ±100 the full control effect; nearly all actives have a fitted effect of over 60% in size
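In this cell-based qHTS, ARE-driven firefly luciferase in A549 cells reports Nrf2 activity; the luminescent signal after BugLite lysis is the measured value, with a prior CellTiter-Fluor read for cell health.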
* hit, by the source's call; i = inactive; u = inconclusive; x = not tested or not shown; [ ] = dose if it differs, or a comment. A selection: hits, their analogues and other compounds. The true share with any hit is near 2.9%. The call rests on the fitted dose curve; in most records, active means well fitted curve in the direction sought with a large enough effect; inconclusive means small, poorly fitted or top-dose-only effect, or another doubt; inactive means no such curve, though single readings can be large; an effect the other way counts as inactive or inconclusive. Potency means the concentration at half of the fitted maximal effect.

SMILES	ATXN viability	ATXN2 expr inh	A549 tox	Nrf2 activator	Nrf2 block
Nc1ccc(C(=O)OCc2nc3ccccc3s2)cc1	u	-19%[2.22 µM]	0%	3%	u
CCc1ccc(/C=C2\SC(=S)N(CCCC(=O)Nc3cc(C)on3)C2=O)cc1	u	x	x	-6%	x
CCOC(=O)C1Nc2ccc(C(F)(F)F)cc2C2c3ccccc3CC12 (stereo not drawn)	u	25µM*	u	-5%	u
OC(CNCCc1ccc(C(F)(F)F)cc1)COC(c1ccccc1)c1ccccc1 (stereo not drawn)	u	28µM*	1%	-2%	-21%
COc1cc(NS(=O)(=O)c2ccc(NC(=O)C3CCCO3)cc2)nc(OC)n1 (stereo not drawn)	i	-2%	-2%	0%	x
O=C(Cn1c2ccccc2c(=O)c2ccccc21)N/N=C/c1cc([N+](=O)[O-])ccc1N1CCCCCC1	u	u	-9%	-1%	-4%
COCCn1c(N)c(C(=O)NCc2cccs2)c2nc3ccccc3nc21	x	0%	7%	3%	23µM*
O=S(=O)(NCCc1cn2ccccc2n1)c1ccc(-c2ccccc2)cc1	i	-19%	-9%	0%	21µM*
CC(=O)N1CCN(Cc2nc3cc(NC(=O)COc4cccc(C)c4)ccc3n2C)CC1	i	-10%	-5%	0%	23µM*
CC1CCN(S(=O)(=O)c2ccc3c(c2)C(=NO)c2cc(S(=O)(=O)N4CCC(C)CC4)ccc2-3)CC1	3.2µM*	3.5µM*	5.2µM*	7%	4.1µM*
c1ccc(-c2nc(N3CCCCCC3)c3ccccc3n2)nc1	11µM*	u	u	0%	x
CC(=O)n1cc(N(C(=O)CCl)c2ccc([N+](=O)[O-])cc2)c2ccccc21	28µM*	u	-8%	0%	-27%
O=C(Nc1cc2c(cc1Br)OCCO2)c1cccnc1	i	3%	8%	0%	0%
CCCCN(C)c1c(C)nc2ccc(C(=O)NCCc3c[nH]c4ccccc34)cn12	i	-19%	x	1%	x
CCN(CC)C(=O)[C@H]1CC(CC(=O)NCC23CC4CC(CC(C4)C2)C3)C(=O)N2CCc3c([nH]c4ccc(OC)cc34)[C@]12C (stereo partly drawn)	u	-4%	-7%	5%	23µM*
O=C(N1CCc2ccc(S(=O)(=O)N3CCN(S(=O)(=O)c4ccc5c(c4)OCCO5)CC3)cc2C1)C(F)(F)F	x	x	-2%	x	17%
Cc1cccc(C)c1NC(=O)C(Cl)=C(Cl)Cl	i	-24%[11.3 µM]	1%	11µM*	26%
COc1ccccc1OCCCOc1c(Cl)cc(C)cc1Cl	i	7%	u	2%	12%
CCC(C)Sc1cc(-c2nc3ccccn3c2NC2CCCCC2)ccc1OC (stereo not drawn)	32µM*	u	u	-3%	u
NC(=O)c1ccc(-c2ncc(-c3ccccc3)o2)cc1	i	u	0%	-1%	u
O=C(Nc1nnc(-c2ccco2)o1)c1ccc(S(=O)(=O)N2CCCCC2)cc1	i	x	x	-1%	x
CCCCCNC(=O)N1CCC(CN(Cc2ccc(Cl)cc2)Cc2ccc([N+](=O)[O-])s2)C1 (stereo not drawn)	x	27µM*	x	x	x
Cc1cc(Nc2cccc(C(F)(F)F)c2)nc2ccc(NC(=O)c3cccnc3)cc12	18µM*	u	u	-5%	21µM*
CCCCCc1cc(=O)oc2c(C(CCN(CC)CC)c3ccc(N(C)C)cc3)c(OC)cc(OC)c12 (stereo not drawn)	25µM*	u	-24%	-3%	1%
CCOc1ccc(NC(=O)Nc2cccn(Cc3ccccc3)c2=O)cc1	u	-13%	u	5%	9.2µM*
Cc1cc2c(cc(C(=O)OC(C(=O)NC3CCCCC3)C(C)C)n2C)o1 (stereo not drawn)	i	x	-12%	2%	21µM*
Clc1cccc2c1Sc1ccccc1CC2N1CCNCC1 (stereo not drawn)	u	u	-11%	-3%	5%
COc1ccc(N2CCN(C(=O)CCS(=O)(=O)c3ccc4c(c3)NC(=O)C(C)S4)CC2)cc1 (stereo not drawn)	i	-26%	2%	-1%	-5%

Screening data: PubChem, National Center for Advancing Translational Sciences (NCATS)
